# Screen size: about 410,000 compounds; about 6,400 (1.6%) were called active. Inconclusive results (about 20%) are left out. Only a selection was taken, and actives are over-represented in it overall. Unmarked numbers belong to inactive results. Calls come from the whole dose curve; as a rule, active = well fitted inhibition curve with a large enough effect; inconclusive = small, poorly fitted or top-dose-only effect; inactive = no such curve, though single readings can be large or run the other way.
# Target: Glucagon-like peptide 1 receptor (Homo sapiens) (UniProt P43220)
# Sequence (P43220 whole entry, looked up): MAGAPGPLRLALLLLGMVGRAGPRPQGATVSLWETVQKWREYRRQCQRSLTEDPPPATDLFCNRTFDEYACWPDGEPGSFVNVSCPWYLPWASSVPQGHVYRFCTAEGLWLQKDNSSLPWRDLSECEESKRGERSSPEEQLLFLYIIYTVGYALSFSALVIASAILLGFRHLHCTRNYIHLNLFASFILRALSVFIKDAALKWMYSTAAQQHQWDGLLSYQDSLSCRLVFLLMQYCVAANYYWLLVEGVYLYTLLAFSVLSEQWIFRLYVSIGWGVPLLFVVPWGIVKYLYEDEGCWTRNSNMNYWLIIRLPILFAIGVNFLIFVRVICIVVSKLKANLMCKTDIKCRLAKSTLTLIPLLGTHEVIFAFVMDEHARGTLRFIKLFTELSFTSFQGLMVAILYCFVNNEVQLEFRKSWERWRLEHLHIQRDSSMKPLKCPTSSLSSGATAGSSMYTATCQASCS
# Assay: qHTS of GLP-1 Receptor Inverse Agonists (Inhibition Mode); note: nearly all actives have a fitted effect of over 55% in size
# Settings: HEK293 GLP-1R CRE-luciferase, luminescence, 24 h, GLP-1R form is constitutively active; series mostly up to 38.3 µM; activity change, negative = inhibition: at the top concentration
# Procedure, shortened: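 HEK293 cells stably co-expressing a cAMP-responsive luciferase reporter and constitutively active GLP-1R were seeded, incubated 12 h, then exposed to compounds for 24 h at 37 C. Luminescence was read 12 min after detection reagent; inverse agonists lower signal.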
# % is set by controls: 0 for no effect and ±100 for the full control effect; potency is the fitted concentration of half-maximal effect.
Compound,"activity change, negative = inhibition",Potency
COc1ccccc1N1CCN(CCCCOc2ccc(F)cc2)CC1,–,12.6 µM (active)
COc1ccc(CNC(=O)c2ccc(-c3cccnc3)c3ccoc23)cc1OC,24.1%,–
C[C@H]1CN([C@@H](C)CO)C(=O)c2cc(Br)cnc2O[C@H]1CN(C)S(=O)(=O)c1cccs1,5.81%,–
Cn1cc(CCC(=O)N2CCCC(C(=O)c3ccc(C(C)(C)C)cc3)C2)cn1 (configuration not stated),–,10 µM (active)
CC(C)Oc1c(Br)cc(Br)cc1/C=N/NC(N)=S,–,2.51 µM (active)
CC(C)C[C@H]1CNC(=O)C(=O)N1C[C@@H]1CCCN1C[C@H](Cc1ccccc1)N1C[C@H](CC(C)C)N(CC2CCCCCC2)C(=O)C1=O,24.7%,–
FC(F)(F)c1cccc(Cc2noc(CN3CCC(N4CCCCC4)CC3)n2)c1,–,5.62 µM (active)
CC1(C)OC(=O)C2=C(C[C@@H](C3CC3)O[C@H]2c2ccc(Cl)cc2)O1,-24.2%,–
COc1cccc(CNc2nc3cc(-c4csc5ccccc45)sc3c(=O)n2C)c1,1.12%,–
COc1ccc(C(O)c2nc(-c3ccc(OC)nc3)cs2)cc1 (configuration not stated),-6.1%,–
Cc1ccc(CN(CC(=O)NC2CCCCC2)C(=O)c2csnn2)cc1,-22.4%,–
CCOC(=O)c1cnn2c(SC)ncnc12,14.2%,–
O=C(Nc1cccc(-c2cccc(Cl)c2)c1)C1CCN(C2CCC2)CC1,–,6.31 µM (active)
CCc1nc2ccc(C(=O)N(C)CCN(C)C)cn2c1N(CC)CCOC,21.2%,–
CC(=O)Nc1ccc(OCC(O)CN2CCN(c3ccccc3Cl)CC2)cc1 (configuration not stated),-43.5%,–
COc1ccc(Cl)cc1NC(=O)CSc1nc2ccccc2c2nc(-c3ccccc3)nn12,9.31%,–
CCN1C(=O)[C@H]2[C@@H](c3ccc(-c4ccc(OC)cc4)cc3)N[C@@](Cc3ccccc3)(C(=O)OC)[C@H]2C1=O,-7.01%,–
Cn1c(Nc2ccc(F)cc2)nc2cc(-c3ccsc3)sc2c1=O,13.3%,–
COCCNC(=O)c1ccccc1-c1nc(-c2ccccc2Cl)no1,-3.04%,–
Cc1ccc(CN(N=Nc2nonc2N)c2nonc2N)c(C)c1,–,2.82 µM (active)
CC(=O)c1cccc(-c2cnc3c(NC=O)cc(-c4ccc(N5CCN(C)CC5)cc4)cn23)c1,0.896%,–
Nc1cc(=O)c2[nH]cnc2[nH]1,2.06%,–
CCCn1c(C)cc(C(=O)COC(=O)c2c(C)nn(-c3ccccc3)c2C)c1C,–,10 µM (active)
CCCc1c(C(=O)O)cnn1-c1ccc(Cl)cc1,6.36%,–
CC(=O)Nc1cc(-c2ccc(N3CCN(C)CC3)cc2)cn2c(-c3cccc(C(=O)N(C)C)c3)cnc12,14.6%,–
CC(=O)Nc1ccc(CNc2nc(NCCN(C)C)nc3cc(-c4ccccc4)sc23)cc1,-27.5%,–

Compound,"activity change, negative = inhibition",Potency
COc1cc(/C=C2/C(=O)NN(c3cccc(Cl)c3)C2=O)cc(Br)c1O,–,5.01 µM (active)
CC(C)c1c(C(=O)N/N=C/c2ccccc2C(=O)O)nnn1-c1nonc1N,-9.57%,–
CCOC(=O)[C@]12CCC=C1N(Cc1ccco1)C(=O)[C@H](CC(=O)N1CCSCC1)C2,8.51%,–
Cc1c(C(=O)Nc2ccccn2)oc2ccc(Br)cc12,7.51%,–
Cc1cccc(N2CCN(C(=O)c3ccc4c(c3)CCN4S(=O)(=O)c3ccccc3)CC2)c1C,–,7.94 µM (active)
CN1CCN(C2Cc3ccc(Cl)cc3Sc3ccc(F)cc32)CC1 (configuration not stated),–,8.91 µM (active)
CC(=O)OC[C@@H]1CN(Cc2ccccc2)C[C@H](n2cnc3c(NCc4ccco4)ncnc32)O1,7.04%,–
Clc1ccc(COn2c(-c3ccc(Cl)cc3Cl)nc3ncccc32)cc1,–,10 µM (active)
COc1ccc(C(=O)N(Cc2ccc(N(C)C)cc2)C2CCS(=O)(=O)C2)cc1 (configuration not stated),11.2%,–
O=C(Nc1cccc(Cc2ccccc2)c1)Nc1ccc2nc([C@@H]3O[C@H](CO)[C@@H](O)[C@H](O)[C@H]3O)[nH]c2c1,4.05%,–
COc1ccc(Cl)cc1-n1c(C)cc(C(=O)OCC(=O)N2CC(=O)Nc3ccccc32)c1C,–,10 µM (active)
CC(C)Nc1nc(N(c2ccccc2)c2ccccc2)nc(-n2ccnc2)n1,0.283%,–
O=NN(CCCl)C(=O)NCCc1cccc[n+]1[O-],13.9%,–
O=C(Nc1ccc(Cl)cc1)c1csc([C@@H]2O[C@H](CO)[C@H](O)[C@H](O)[C@H]2O)n1,14.7%,–
CN1OC[C@@H]2CN(C(=O)c3ccc(-c4ccccc4)cc3)[C@H](c3ccc(-c4cccc(F)c4)cc3)C[C@@H]21,-7.58%,–
CCC(=O)NC(=S)Nc1ccc(NC(=O)c2ccco2)c(Cl)c1,56.6%,–
CCCCCn1nnnc1C1c2ccccc2C(=O)N1Cc1ccco1 (configuration not stated),15.6%,–
CCCC(=O)C1CCN(Cc2ccccc2)CC1,-6.46%,–
CCc1noc(C)c1C(=O)Nc1nc2ccc(OC)cc2s1,0.249%,–
COc1ccc(Cl)cc1NC(=O)CN(C)C(=O)c1ccc2n[nH]nc2c1,1.58%,–
COc1cc2c(cc1OC)C(C(C)C)=NC(C)(C)C2,41.3%,–
CCCNC(=O)c1cc(C2CCCCN2S(=O)(=O)c2ccc(C#N)cc2)on1 (configuration not stated),10.6%,–
CCCCCCN1C[C@@H](O)[C@H](n2cc(COC(=O)c3ccccc3)nn2)C[C@@H]1c1ccc(Cl)cc1,-10.5%,–
COc1ccccc1Nc1c2c(nc3ccc(NC(=O)/C=C/c4cc(OC)c(OC)c(OC)c4)cc13)CCCC2,–,3.55 µM (active)
CCOC(=O)C1(CCOC)CCN(Cc2ccc(C(=O)OC)cc2)CC1,-8.63%,–
CC(C)Cn1cc(-c2cncc3nccn23)cn1,12.6%,–

Compound,"activity change, negative = inhibition",Potency
O=C(NCc1ccccc1)C(c1ccc(F)cc1)N1CCN(C(=O)C2CCCO2)CC1 (configuration not stated),14.2%,–
CN(Cc1ccccc1)C(=O)[C@@H]1CCCN1C(=O)[C@@H]1CCCN1C(=O)c1c(F)cccc1F,11.3%,–
CCOc1ccccc1/C=N/Nc1nc2ccccc2o1,4.76%,–
O=C(NCc1nnnn1-c1ccc(Cl)cc1)c1ccc2c(c1)OCO2,-3.95%,–
COc1cc(C(O)c2nc(-c3cnn(C)c3)cs2)ccc1F (configuration not stated),-19.5%,–
OC[C@@H]1CN(Cc2ccc(F)cc2)C[C@H](n2cnc3c(NC4CCCC4)ncnc32)O1,5.41%,–
N#C/C(=C(/O)Cc1cccc2ccccc12)c1nc2ccccc2s1,-21.5%,–
Cc1cccn2c(=O)c3cc(C(=O)NCC4CCCO4)c(=N)n(Cc4ccc(F)cc4)c3nc12 (configuration not stated),85.4%,–
COc1cc(SC)ccc1C(=O)Nc1nc(C)cs1,–,1.12 µM (active)
CCNC(=O)C1CCCN(C(=O)c2ccc(OC)cc2OC)CC1 (configuration not stated),20.1%,–
Cc1ccc(-n2ncc3c2ncn2nc(-c4ccco4)nc32)c(C)c1,7.56%,–
Cc1cc(Br)ccc1NC(=O)CCCOc1cc(=O)n(C)c2ccccc12,7.24%,–
COC(=O)c1ccc(Oc2nc(Nc3ccc(F)cc3)nc(N3CCCC3)n2)cc1,2.41%,–
C[C@@H]1CN([C@H](C)CO)C(=O)CCCn2nncc2CO[C@@H]1CN(C)S(=O)(=O)c1cccc(C#N)c1,1.58%,–
Cc1ccc(NC(=S)N/N=C2/CCCc3c(C)cc(C)cc32)cc1,6.24%,–
CCOC(=O)N1CCN(C(c2ccnc3ccccc23)c2nnnn2-c2c(C)cccc2C)CC1 (configuration not stated),-20.8%,–
COc1ccccc1C(=O)NC(=S)Nc1ccc(N2CCOCC2)cc1,-5.24%,–
Cc1ccccc1S(=O)(=O)NC(=O)C1(C)CCN1C(=O)Cc1ccc(Cl)cc1Cl (configuration not stated),-6.45%,–
CC(=O)Nc1ccc(SCC(=O)NC(=O)c2ccc(Cl)cc2)cc1,-4.29%,–
CCc1ccc(C(=O)NNC(=O)C2CCN(c3ncnc4sc(C)c(C)c34)CC2)cc1,–,10 µM (active)
O=C(OCCOc1ccccc1F)c1cc(S(=O)(=O)N2CCOCC2)ccc1F,1.47%,–
CC1(C)NC(=O)N(CC(=O)Nc2ccc(-c3ccccc3)cc2)C1=O,0.129%,–
COc1ccc(C2CC(=O)NC(=O)C2)cc1,13.7%,–
COc1cccc(NC(=O)C2(C)CCN2C(=O)CCC2CCCC2)c1 (configuration not stated),-23.3%,–
S=c1[nH]nc(-c2ccc(Cl)cc2)n1CC1CCCO1 (configuration not stated),0%,–
Cc1ccc(C(=O)N/C(=C/c2ccc(-c3cccc([N+](=O)[O-])c3)o2)C(=O)NCCCN(C)C)cc1,–,10 µM (active)

Compound,"activity change, negative = inhibition",Potency
COc1ccccc1NC(=O)C(CC(=O)O)Cc1cc(C)cc(C)c1 (configuration not stated),-6.79%,–
C[C@H](NC(=O)CC[C@H]1O[C@@H](n2ccc(=O)[nH]c2=O)[C@H](O)[C@@H]1O)c1cccc2ccccc12,17.6%,–
COc1ccc(CNC(=O)Cn2nnc(-c3ccccc3F)n2)cc1,16%,–
CCC1NC(=O)c2cccnc2-n2c1nc1ccc(C)cc1c2=O (configuration not stated),-5.41%,–
O=C(NCCS(=O)(=O)N1CCN(c2ccccc2)CC1)c1cc(=O)c2ccccc2o1,-0.814%,–
Cc1ccc(C2(c3ccc(C)cc3)NC(=O)N(Cc3c(C)noc3C)C2=O)cc1,–,10 µM (active)
Cc1ccc(CCNC(=O)C2CCN(c3nnc(-n4cccc4CNc4ccc(C)cc4)s3)CC2)cc1,–,4.47 µM (active)
OC(COc1ccc(F)cc1Cl)CN1CCc2ccccc2C1 (configuration not stated),–,10 µM (active)
Cc1ccc(C(=O)NC(C)C(c2cccs2)N2CCOCC2)cc1C (configuration not stated),-10.4%,–
Nc1ncnc2c1ncn2[C@@H]1O[C@H](C(=O)N2CCSC2)[C@@H](O)[C@H]1O,0.629%,–
COC(=O)c1ccc2nc(-c3ccccc3)c(Cc3ccc(OC)cc3C)n2c1,0.241%,–
CC1(C(=O)Nc2cccc3cccnc23)CCN1C(=O)CCC1CCCC1 (configuration not stated),-3.58%,–
O=C(COc1ccc(Cl)cc1)N(Cc1ccco1)Cc1ccco1,–,10 µM (active)
O=C(NCc1ccc(F)cc1)c1cc(C2CCCCN2C(=O)c2ccccn2)on1 (configuration not stated),11.6%,–
COc1ccc(CC(N)c2csc(NC(=O)NC(c3ccccc3)c3ccccc3)n2)cc1 (configuration not stated),-7.52%,–
COc1ccccc1-c1n[nH]nc1C1=CC(=O)CC(C)(C)C1,-11.7%,–
CC1CC(C)(C)n2c(O)c(N=NC(N)=S)c3cccc1c32 (configuration not stated),–,5.01 µM (active)
O=C(CN1CCCCCC1)Nc1ccc(Cl)cc1F,-19.6%,–
Cc1[nH]c2ccccc2c1C(=O)C(=O)NCc1nnnn1-c1cccc(F)c1,9.36%,–
Cc1ccc(NC(=O)Cn2cnc3nc4c(cc3c2=O)CCCC4)cc1Cl,2.73%,–
CC(C)(C)C(=O)COC(=O)c1cc(S(=O)(=O)N2CCCCC2)ccc1N1CCOCC1,-11.3%,–
CC(=O)c1ccc(Nc2nc(C(N)c3ccccc3)cs2)cc1 (configuration not stated),20%,–
O=S(=O)(CCc1nc2ccccc2o1)c1ccc(Cl)cc1,-14.7%,–
Nc1nc2cc(Cl)ccc2n1N,-52.9%,–

# — PubChem BioAssay AID624417 (National Center for Advancing Translational Sciences (NCATS), 2012)
